Compound activity (PubChem BioAssay)
LGR2 inh: inhibitors of bursicon-induced Drosophila LGR2 receptor cAMP signaling | HEK293 LGR2, CRE-luciferase, bursicon-stimulated, 4 h | inhibition, % at 9.99 µM | actives 0.35% (n = 380,000) | AID 720647;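 active means drop in luminescence signal, shown as inhibition above about 50% in the replicate tests, limit read from the data, passing the limit was not always enough; inconclusive means probably only some replicates passing the limit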;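 further: agonist challenge used bursicon conditioned medium at about half maximal strength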
LMP1 NFkB inh: reduces LMP1-driven NF-kappaB luciferase signal | AID 504558 | inhibition, % at 12.5 µM | LMP1-induced NF-kappaB luciferase reporter cells, luminescence | actives 0.69% (n = 350,000); in the data active means inhibition above about 41%; inconclusive means no clear call, values can overlap the other calls
TROY signal inh: blocks TROY-dependent signaling in reporter cells; actives 0.98% (n = 360,000); inhibition, % at 10 µM; Q293 LMP1-TROYcd NF-kB luciferase reporter, 4 h;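 active means compounds whose plate-normalised and pattern-corrected inhibition of the luciferase reporter signal at the single screening dose is 50% or more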
MITF TRPM1 inh: reduces MITF-dependent TRPM1 promoter luciferase signal | SK-MEL-5 TRPM1 promoter luciferase, 24 h | inhibition, % at 12.5 µM | actives 0.83% (n = 330,000) | AID 488899;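 active means mean inhibition across replicates of 60% or more, whatever share of single replicates reaches that level; inconclusive means some that reach 60%, reason not given; inactive means mean inhibition across replicates below 60%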
TWEAK Fn14 block: inhibitors of TWEAK-Fn14 interaction signaling | TWEAK-stimulated Fn14 reporter cells, luciferase luminescence, 8 h | inhibition, % at 10 µM | actives 2% (n = 360,000); in the data active means inhibition above about 50%
MITF act: activators of MITF-driven TRPM1 promoter activity in SK-MEL-5 cells. activation, % at 12.5 µM. AID 588334. SK-MEL-5 TRPM1-promoter luciferase, 24 h; % of positive control, neutral wells = 0. actives 0.75% (n = 300,000);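 active means mean activation of at least 80% with every replicate also reaching 80%; inconclusive means mean reaches 80% but some replicate falls short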
Hits are given with their value; - = inactive; ? = inconclusive; . = not tested or not shown. Hits are enriched below; roughly 3% of the tested compounds scored in any of these assays.

SMILES	LGR2 inh	LMP1 NFkB inh	TROY signal inh	MITF TRPM1 inh	TWEAK Fn14 block	MITF act
Cc1csc(NC(=O)CSCC(=O)Nc2ccccc2)n1	.	-	-	-	-	-
COC(=O)[C@@H]1[C@@H](CO)[C@@H]2Cn3c(ccc(-c4ccncc4)c3=O)[C@@H]2N1Cc1cccc(F)c1	-	.	.	.	.	.
COC(=O)[C@@H]1[C@@H](CO)[C@@H]2Cn3c(ccc(-c4ccc(F)cc4)c3=O)[C@@H]2N1C(=O)C1CCC1	-	.	.	.	.	.
CS(=O)(=O)N1CCc2cc(-c3csc(NC(=O)Cc4ccccc4)n3)ccc21	-	-	-	-	58	-
COc1ccc(NC(=O)Nc2ccc3c(c2)C(=O)N([C@H](C)CO)C[C@@H](C)[C@@H](CN(C)S(=O)(=O)c2cn(C)cn2)O3)cc1	-	.	.	.	.	.
COc1cccc(C#Cc2ccc([C@H]3[C@@H](CO)N4C(=O)CN(S(=O)(=O)c5ccccc5C)C[C@H]34)cc2)c1	-	.	.	.	.	.
CNC(=O)C[C@H]1CC[C@H]2[C@@H](COc3ccc(NC(=O)c4cccc(F)c4)cc3C(=O)N2C)O1	-	.	.	.	.	.
CC(C)C(=O)Nc1ccc2c(c1)C(=O)N(C)[C@@H]1CC[C@H](CC(=O)NCc3ccccc3F)O[C@@H]1CO2	-	.	.	.	.	.
CC(=O)Nc1ccc(/C=C2\CCc3ccccc3C2=O)cc1	-	-	71	-	76	-
O=C(c1cc2c(ccc3ccccc32)o1)N1CCCCC1	-	-	-	-	-	-
O=C(c1cnn(-c2ccccc2)c1)c1cc(Br)ccc1O	-	-	-	.	-	.
CN(c1ccc(Cl)cc1)c1cc(=O)n(C)c2ccccc12	.	-	-	-	-	-
C#Cc1ccc2c(c1)COc1c3ccccc3nn1-2	-	-	-	-	-	-
Nc1nc(=S)c2[nH]cnc2[nH]1	-	85	-	78	-	-
c1ccc2oc(-c3csc(NCC4CCCO4)n3)cc2c1 (stereo not given)	-	-	-	-	80	-
COCC(=O)N1C[C@@H](C)[C@H](OC)CN(C)C(=O)c2cc(NC(=O)c3ccc(F)cc3)ccc2OC[C@H]1C	-	.	.	.	.	.
Cn1cccc1C(=O)OCC(=O)Nc1ccc2c(c1)OCCO2	?	-	-	-	71	-
C=CCN=C1NN=C(c2cc(C)n(CC=C)c2C)CS1	-	53.1	-	83.8	-	-
O=C(CCN1CCC(c2ccccc2)C1)c1ccc2c(c1)OCCO2 (stereo not given)	-	82	-	-	-	-
COC(=O)CN1C(=O)N(c2ccccc2)C(N(O)C(=O)Nc2ccccc2)C1(C)C (stereo not given)	.	-	-	-	-	-
C[C@@H]1CN([C@@H](C)CO)C(=O)c2cc(NC(=O)C3CC3)ccc2O[C@@H]1CN(C)Cc1ccc(C(F)(F)F)cc1	-	.	.	.	.	.
C[C@H](CO)N1C[C@H](C)[C@@H](CN(C)C(=O)NC2CCCCC2)OCCCC[C@H](C)Oc2ccc(NC(=O)Nc3ccc4c(c3)OCO4)cc2C1=O	-	.	.	.	.	.
C=CCn1c(C)cc(C(=O)COc2ccc(C)nc2[N+](=O)[O-])c1C	-	-	-	-	65	-
CCCNC(=O)C[C@H]1CC[C@@H]2[C@H](COC[C@H](O)CN2C(=O)CC)O1	-	.	.	.	.	.
O=C(Nc1ccccc1-c1ccccc1)c1ccccc1	-	-	-	-	62	-
SMILES	LGR2 inh	LMP1 NFkB inh	TROY signal inh	MITF TRPM1 inh	TWEAK Fn14 block	MITF act
COC(C(=O)NC1CCCCCCC1)c1ccccc1 (stereo not given)	-	-	-	-	-	-
Cc1ccc(Cl)c(NC(=O)COC(=O)c2ccccc2C(=O)c2ccc(Cl)c([N+](=O)[O-])c2)c1Cl	-	73	65	87	100	-
CNC(=O)/C(C#N)=C/c1cccc(Oc2ccccc2)c1	-	-	-	-	53	-
Cc1ccc(-n2c(C)cc(/C=N/Nc3ccc([N+](=O)[O-])cn3)c2C)cc1	-	-	-	-	-	-
CC(=O)N(C)C[C@@H]1Oc2cc(C#Cc3ccccn3)ccc2S(=O)(=O)N([C@H](C)CO)C[C@H]1C	-	.	.	.	.	.
COC1=CC(=O)C(O)=C(CCCCCCC/C=C/CCCCCCCC2=C(O)C(=O)C=C(OC)C2=O)C1=O	.	-	61	-	85	-
Cc1onc(-c2ccccc2Cl)c1C(=O)Nc1nc2c(s1)CCCC2	.	-	52	-	-	-
COc1cc(/C=N/NC(=O)c2nnn(-c3nonc3N)c2C(C)C)ccc1OCc1ccc(F)cc1	-	-	-	-	76.3	-
COCCNC(=O)/C(C#N)=C/c1cccc(/C=C(\C#N)C(=O)NCCOC)c1	-	-	-	65	65	-
COCCNC(=O)C[C@@H]1CC[C@@H]2[C@H](COc3ccc(NC(=O)C4CCCC4)cc3C(=O)N2C)O1	-	.	.	.	.	.
Cc1cc(C(=O)Nc2ccc3c(c2)C(=O)N(C)[C@@H]2CC[C@@H](CC(=O)N[C@H](C)c4ccccc4)O[C@@H]2CO3)no1	-	.	.	.	.	.
Cc1cc(C(=O)Nc2cccc3c2O[C@H](CN(C)C(=O)Nc2cccc4ccccc24)[C@@H](C)CN([C@@H](C)CO)C3=O)n(C)n1	-	.	.	.	.	.
C[C@@H]1CN([C@@H](C)CO)S(=O)(=O)c2ccc(-c3ccncc3)cc2O[C@H]1CN(C)C	-	.	.	.	.	.
COc1cccc(/C=N/Nc2ccc([N+](=O)[O-])cn2)c1O	67.1	51.8	56.0	-	89.5	-
COc1ccc(-c2cc(C)nc3c(-c4ccccc4)cnn23)cc1	?	-	66	-	65	-
O=C(O)c1ccccc1C(=O)N1CCN(Cc2ccc3c(c2)OCO3)CC1	-	.	-	-	-	-
C[C@@H]1CN([C@H](C)CO)C(=O)c2ccccc2-c2ccccc2CO[C@H]1CN(C)S(=O)(=O)c1ccccc1	-	.	.	.	.	.
COc1ccc(OCC(=O)NNc2c3ccccc3nc3ccccc23)cc1	.	-	-	-	57	-
CC(C)NC(=O)N(C)C[C@H]1OCCCC[C@@H](C)Oc2ccc(NS(=O)(=O)c3cn(C)cn3)cc2C(=O)N([C@@H](C)CO)C[C@H]1C	-	.	.	.	.	.
COc1ccc(CN(C)C[C@@H]2OCCCC[C@H](C)Oc3ccc(N(C)C)cc3C(=O)N([C@H](C)CO)C[C@H]2C)cc1	-	.	.	.	.	.
CS(=O)(=O)N(CC(=O)Nc1ccc(F)cc1F)C1CCCCC1	-	81.6	-	-	-	-
CCOc1ccccc1N(C(=O)c1snc(C(N)=O)c1N)C(C(=O)NCc1ccccc1)c1ccc(O)cc1 (stereo not given)	-	-	-	-	86	-
O=C(Nc1nc(-c2ccccn2)cs1)c1ccc(F)c(S(=O)(=O)N2CCOCC2)c1	-	-	-	66.9	-	-
COc1ccc(CC(=O)Nc2sc3c(c2C(N)=O)CCCC3)cc1	-	-	-	-	-	-
COc1ccc(Nc2nc3ccccc3s2)cc1	-	-	-	-	-	-
SMILES	LGR2 inh	LMP1 NFkB inh	TROY signal inh	MITF TRPM1 inh	TWEAK Fn14 block	MITF act
Cc1ccc2nsnc2c1NC(=O)c1sc2ccccc2c1Cl	-	-	86.3	-	90.5	-
COc1ccc(CCNC(=O)c2ccc(Cl)c(S(=O)(=O)N(C)c3ccccc3)c2)cc1	-	-	53	-	58	-
COc1ccc(NC(=O)C2CCCN(S(=O)(=O)c3cccc4nonc34)C2)c(OC)c1 (stereo not given)	.	63	-	-	-	-
COc1ccc(OCC(=O)Nc2nccs2)cc1	66.1	?	-	-	80.6	-
CCC(=O)N(C)C[C@@H]1Oc2ncc(C3=CCCC3)cc2C(=O)N([C@@H](C)CO)C[C@H]1C	-	.	.	.	.	.
COc1ccc(CC2=C(O)c3ccccc3C(=O)C2=O)cc1	-	-	-	-	-	.
